# Screens deposited in PubChem by The Scripps Research Institute Molecular Screening Center.
# SRC3 TRFRET art = counter-screen for PPARgamma SRC-3 recruitment agonists: TR-FRET artefact | PPARgamma/SRC-3 format; active compounds read high | TR-FRET ratio at 8 µM | actives 0.39% (n = 99,000) | AID 1048
# PPARg SRC-2 ag = promotes SRC-2 coactivator recruitment by human PPARgamma; PPARgamma LBD-SRC-2 recruitment, biochemical; activation, % at 8 µM; actives 0.34% (n = 200,000); AID 1032; in the data active means activation above about 22%;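 further: 0% = vehicle and 100% = reference agonist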
# Target sequence (P37231 whole entry, looked up, the tested form may be a part): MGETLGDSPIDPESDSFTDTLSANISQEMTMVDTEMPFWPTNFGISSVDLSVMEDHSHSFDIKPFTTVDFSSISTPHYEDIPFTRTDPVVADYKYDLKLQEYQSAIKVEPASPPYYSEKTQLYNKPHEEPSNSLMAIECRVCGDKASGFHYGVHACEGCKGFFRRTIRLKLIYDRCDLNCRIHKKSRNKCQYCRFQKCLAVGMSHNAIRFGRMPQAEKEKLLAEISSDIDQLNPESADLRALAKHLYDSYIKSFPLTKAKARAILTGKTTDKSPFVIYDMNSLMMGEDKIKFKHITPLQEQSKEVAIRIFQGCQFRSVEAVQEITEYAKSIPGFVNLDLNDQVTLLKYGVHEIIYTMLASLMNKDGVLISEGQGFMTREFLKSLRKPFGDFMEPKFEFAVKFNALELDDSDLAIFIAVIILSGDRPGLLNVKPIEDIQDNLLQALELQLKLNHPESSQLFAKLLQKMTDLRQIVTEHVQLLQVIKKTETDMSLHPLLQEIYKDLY
# SRC1 TRFRET art = counter-screen for PPARgamma SRC-1 recruitment agonists: TR-FRET artefact; TR-FRET ratio at 8 µM; TR-FRET detection artefact counter-screen, emission ratio; active compounds read high; actives 0.34% (n = 99,000); in the data active means TR-FRET ratio above about 2300
# SRC2 TRFRET art = counter-screen for PPARgamma SRC-2 recruitment agonists: TR-FRET artefact | actives 0.4% (n = 200,000) | active compounds read high | TR-FRET ratio at 8 µM | AID 1049
# PPARg SRC-1 ag = agonists of human PPARgamma SRC-1 coactivator recruitment | P37231 | PPARgamma-SRC-1 coactivator recruitment biochemical assay | actives 0.41% (n = 200,000) | activation, % at 8 µM; in the data active means activation above about 19%;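 further: 0% = DMSO and 100% = reference agonist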
# PPARg SRC-3 ag = PPARgamma-driven SRC-3 recruitment agonism | P37231 | biochemical PPARgamma/SRC-3 coactivator recruitment assay | activation, % at 8 µM | actives 0.26% (n = 200,000); in the data active means activation above about 23%;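 further: 0% = DMSO and 100% = reference agonist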
# Active calls of the source: *; nt = not tested or not shown. Hits are enriched below; roughly 0.9% of the tested compounds scored in any of these assays. Unless noted, no stated cut-off is given here; in the data, active means TR-FRET ratio above about 2000; inactive means the rest.
SMILES,SRC3 TRFRET art,PPARg SRC-2 ag,SRC1 TRFRET art,SRC2 TRFRET art,PPARg SRC-1 ag,PPARg SRC-3 ag
O=S(=O)(Nc1ccc(C(F)(F)F)cc1)c1cnc[nH]1,1657,6,1541,1467,8,-1
Cc1c(NC(=O)C(C)OC(=O)C23CC4CC(CC(Br)(C4)C2)C3)c(=O)n(-c2ccccc2)n1C (configuration not stated),1665,0,2031,1648,-2,-3
Fc1ccc2nc(Nc3nc4cc5c(cc4s3)OCCO5)sc2c1,2582*,3,2154,2038*,8,4
Brc1ccc(C=Nc2ccc(Nc3ccccc3)cc2)s1,1732,29*,1838,1648,9,2
Clc1ccccc1Cc1noc(CN2CCN(Cc3ccccn3)CC2)n1,1509,2,1857,1501,-5,4
CC(/C=C/c1ccccc1)=N\NC(=O)Cn1nc(C)cc1C,1542,-12,1796,1480,-8,-3
CC(C)C[C@H](NC(=O)OC(C)(C)C)c1nnc(SCc2cccc(F)c2)o1,nt,0,nt,1571,15,6
CCc1nc2ccc(C(=O)Nc3nnc(C)s3)cc2nc1CC,1708,-3,6131*,1452,478*,2
Cc1ccc(NC(=O)c2ccc(Cl)c(N3C(=O)C=CC3=O)c2)cc1,nt,6,nt,1616,-4,-1
CCOc1ccc(N2CSC3=C(C#N)C(c4ccco4)CC(=O)N3C2)cc1 (configuration not stated),nt,25*,nt,1814,6,17
O=C(COC(=O)c1cc(Br)ccc1O)Nc1cc(S(=O)(=O)N2CCCC2)ccc1Cl,2102*,-3,2170,1710,0,2
COC(=O)c1ccc2c(=O)n(Cc3ccco3)c(SCC(=O)Nc3ccc(C)c(Cl)c3)nc2c1,nt,10,nt,1665,16,-11
CC(C)(C)c1ccc(-c2nnc3sc(-c4ccncc4)nn23)cc1,nt,190*,nt,5672*,0,-7
COC(=O)c1ccc(C(=O)OC)c(NC(=O)CN(C)Cc2ccccc2)c1,1726,-1,1956,1604,3,-1
N#CCC(=O)Nc1ncc(Cc2ccccc2Cl)s1,1512,6,1928,1870,-1,10
COc1ccccc1CCc1nnc(CCC(=O)NC(C)Cn2nc(C)cc2C)o1 (configuration not stated),1437,2,1770,1392,-4,-7
Cc1ccc(SCC(=O)NC(=O)Nc2ccc3c(c2)OCCO3)c(C)c1,1695,1,1491,1424,-5,-2
CC(=O)Nc1ccc(Nc2nc(-c3ccccc3)nc3ccccc23)cc1,1577,-5,1753,1370,-1,-1
Cc1c(C(=O)OCC(=O)N2CC(C)OC(C)C2)oc2ccc(Br)cc12 (configuration not stated),nt,4,nt,1373,4,-5
Cc1ccc(OC/C(O)=C(\C#N)c2nc3ccccc3s2)cc1,1383,2,1627,1565,-1,-4
C=CCNC(=O)c1ccc(-c2nc(-c3ccc(Cl)cc3Cl)cs2)cc1,nt,6,nt,1467,19*,5
COc1ccc(Nc2nc(S(=O)(=O)c3ccc(C)cc3)c(Cl)s2)cc1,1860,3,2100,1709,6,23*
N#CCc1nnc2n1-c1ccccc1CCC2,nt,-5,nt,1418,-4,-2
Cc1ccc(-c2cc(C(=O)N(C)Cc3cnn(C)c3C)c3cc(Br)ccc3n2)cc1,2046,6,1935,1910,7,10
CN1/C(=C\C(=O)COc2ccc3c(c2)OCO3)C(C)(C)c2ccccc21,nt,-4,nt,2258*,9,0
SMILES,SRC3 TRFRET art,PPARg SRC-2 ag,SRC1 TRFRET art,SRC2 TRFRET art,PPARg SRC-1 ag,PPARg SRC-3 ag
CCOC(=O)c1sc(=NC(=O)c2ccccc2)n(C)c1C,2902*,8,2795*,2392*,3,6
CCNC(=S)NNC(=O)c1cc(-c2cc(C)ccc2C)nc2ccccc12,nt,3,nt,1448,6,4
COc1ccc(-c2oc(/N=C/N3CCOCC3)c(C#N)c2-c2ccc(OC)cc2)cc1,nt,4,nt,1496,1,5
Cc1ccc(NCCCCO)cc1C,1609,0,1701,1484,7,0
Cn1c(=O)c2c(ncn2CCNC2=NCCCCC2)n(C)c1=O,1640,38*,1841,1522,-1,-1
O=c1oc2ccccc2cc1-c1cn2ccccc2n1,3228*,5,1911,1565,-7,60*
O=C(NCc1ccco1)c1cc(-c2cccnc2)nc2ccccc12,1623,12,2325*,1779,3,-4
O=C(c1cccc(C(F)(F)F)c1)N1CCN(c2cc(=O)[nH]nc2-c2ccccc2)CC1,nt,-10,nt,1357,-9,33*
CCOc1ccc(-n2nc3c(=O)[nH]nc(C)c3c2C)cc1,1667,-1,1666,1466,3,0
COc1ccc(/C=N\NS(=O)(=O)c2ccc(Cl)cc2)cc1COc1ccccc1[N+](=O)[O-],nt,4,nt,1426,-4,0
CCOc1ccc(-c2nn(-c3ccccc3)cc2/C=C2\SC(N)=NC2=O)cc1C,nt,3,nt,1581,-1,29*
COc1cccc(C2C(C(=O)c3cc4ccccc4o3)=C(O)C(=O)N2CCN(C)C)c1OC (configuration not stated),nt,20,nt,1961,18,28*
O=C1CSC2=NCN(c3ccc4c(c3)OCO4)CN12,nt,-8,nt,1524,2,-5
O=C1CCCN2N=C(SCC(=O)N3N=C(c4ccc(Br)cc4)CC3c3ccc(F)cc3)SC2=N1 (configuration not stated),2326*,-2,2131,2012*,-4,-3
CCOc1ccccc1NC(=S)N1CCN(c2nc(-c3ccc(F)cc3)cs2)CC1,2234*,11,2465*,2063*,6,14
O=C(c1ccccc1)c1nn(-c2ccccc2)c2nnc(Cc3ccccc3)c(=O)n12,nt,14,nt,2100*,6,7
O=S(=O)(c1ccccc1)c1cnn2c(C(F)(F)F)cc(-c3ccc(F)cc3)nc12,nt,4,nt,1524,21*,5
N#Cc1c(-c2ccco2)nc(SCC(=O)Nc2ccc(S(N)(=O)=O)cc2)[nH]c1=O,nt,7,nt,1576,5,-3
O=C(Nc1ccc(O)cc1)C1CC=CCC1 (configuration not stated),nt,11,nt,1746,13,2
CCc1nc(SCC(=O)Nc2ccc3c(c2)OCCO3)c2oc3ccccc3c2n1,nt,1,nt,1553,67*,-5
Cn1c(/C(C#N)=C(\O)COc2ccc3ccccc3c2)nc2ccccc21,1562,32*,1718,2360*,-3,-1
Nc1c(C(=O)Nc2ccc(F)cc2)sc2nc(-c3ccco3)ccc12,nt,9,nt,1512,11,4
CCOc1ccc(-c2csc(NNC3=NCCCCC3)n2)cc1,1370,5,2430*,1444,23*,5
O=C(CCCCCn1c(=S)[nH]c2ccc(N3CCOCC3)cc2c1=O)NCc1ccc2c(c1)OCO2,3424*,6,1919,1663,3,13
